Compound activity (PubChem BioAssay)
Compounds with a hit are over-represented: about 1.1% of the library has one in this group of screens.
NPSR antag: antagonists of human neuropeptide S receptor cAMP signaling. CHO-NPSR cells, cAMP TR-FRET, antagonist mode. 1% of 220,000 active. Q6W5P4. Potency, µM (titrated, usually from 38.3 µM), for inactives: top-dose activity change, negative = inhibition, most hits filed as inhibitors. AID 1461; further: nearly all actives have a fitted effect of over 50% in size
Target sequence (Q6W5P4 whole entry, looked up): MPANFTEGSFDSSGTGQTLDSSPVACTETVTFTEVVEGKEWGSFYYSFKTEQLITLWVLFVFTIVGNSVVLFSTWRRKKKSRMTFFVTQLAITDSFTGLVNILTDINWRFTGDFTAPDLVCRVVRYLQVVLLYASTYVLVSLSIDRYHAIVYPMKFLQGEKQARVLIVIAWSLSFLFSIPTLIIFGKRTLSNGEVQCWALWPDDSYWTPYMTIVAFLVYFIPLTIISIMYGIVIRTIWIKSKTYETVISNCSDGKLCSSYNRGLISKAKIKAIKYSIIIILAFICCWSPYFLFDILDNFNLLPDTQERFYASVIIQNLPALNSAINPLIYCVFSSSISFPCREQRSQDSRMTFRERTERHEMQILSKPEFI
IMPase Li inh: cell-permeable IMPase inhibitors with lithium potentiation; CHO-M1 cells, IP1 TR-FRET (IP-One), carbachol + lithium; Potency, µM (top dose mostly 59.4 µM), for inactives: at the top dose activity, negative = IMPase inhibition, hits mostly inhibitors; 0.35% of 210,000 active;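 further: IP1 builds up when IMPase is blocked and the TR-FRET signal falls; plate controls were basal vehicle for no effect and high inhibitor control for full effect; nearly all actives have a fitted effect of over 50% in size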
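CHO cells stably expressing M1 receptor (2000/well) were cultured 16–30 h, then exposed to compounds with a small lithium addition for 30 min at 37C. IP1 was measured by TR-FRET competition; AC50 from Hill fits.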
ERK EGF inh: inhibitors of EGF-stimulated ERK signaling pathway; Potency, µM (titrated, usually from 11.5 µM), for inactives: at the highest dose activity change, negative = inhibition, hits mostly inhibitors; 0.41% of 130,000 active; HEK293-V1b, EGF-stimulated phospho-ERK AlphaScreen;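 further: plate controls were stimulated vehicle wells for no effect and unstimulated vehicle basal for full effect; nearly all actives have a fitted effect of over 55% in size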
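V1b-HEK293, 1% FBS o/n; cpd 30 min 37C; EGF 25 nM final, 5 min; lyse 10 min; AlphaScreen beads 5 h RT. Normalized DMSO basal vs EGF max; Hill AC50.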
KinaseGlo FLuc: Kinase-Glo luciferase inhibition (counter-screen) | 0.28% of 200,000 active | Q27757 | Kinase-Glo luciferase, ATP luminescence, 8 min | AID 1379 | Potency, µM (doses to about 38.3 µM), without a hit: at the highest dose activity change, negative = inhibition, hits mostly inhibitors; further: nearly all actives have a fitted effect of over 60% in size
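Light output from Kinase-Glo luciferase with luciferin and 10 uM ATP in 50 mM imidazole pH 7.2, KCl, MgCl2, Tween 20, BSA; compound pin-delivered, 8-min ambient incubation, then luminescence read.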
* = called active by the depositor; u = inconclusive; x = no result given; [ ] = another dose, or the depositor's remark. The call rests on the fitted dose curve; in most records, active means well fitted curve in the direction sought with a large enough effect; inconclusive means small, poorly fitted or top-dose-only effect, or another doubt; inactive means no such curve, though single readings can be large; an effect the other way counts as inactive or inconclusive. Unless noted, on the % scale 0 is the no-effect control and ±100 the full control effect; potency means the concentration at half of the fitted maximal effect.

SMILES	NPSR antag	IMPase Li inh	ERK EGF inh	KinaseGlo FLuc
CCn1c(=O)cc(SCC(=O)NCc2cccnc2)c2ccccc21	u	10µM*	x	-1%
c1ccc(C(c2ccccc2)N2CCCC3(CCNCC3)C2)cc1	x	34%	7%	1%
CC(=O)OC1CC2C(C)(C)C(O)C=C[C@@]2(C)C2CC[C@@]3(C)C(c4ccoc4)OC(=O)C4OC43[C@]12C (some centres undefined)	x	-5%	17%	-3%
Cc1cc2ccccn2c1C(=O)c1cc([N+](=O)[O-])cc([N+](=O)[O-])c1	-8%	5%	28µM*	0%
C=CC1=C2C=C(C3CC3)N(Cc3ccco3)C=C2C(=O)C(C)(OC(=O)c2ccco2)C1=O (centres undefined)	x	-1%	x	-2%[7.66 µM]
O=C(c1cccc(F)c1)N1CCC2(CC1)CCN(c1ncccn1)CC2	x	-4%	1%	-3%
Cc1cc(CN2CCCCC2)c(O)c(CN2CCCCC2)c1	x	19%	x	-7%[7.66 µM]
CCn1c(=O)cc(SCC(=O)NCc2ccc(C)cc2)c2ccccc21	-6%[46.1 µM]	-10%[38.3 µM]	x	-3%
O=C(N=Nc1c(O)[nH]c2ccccc12)c1ccco1	49%	13%	-9%	10µM*
N#Cc1cccc(NC(=O)N2CCC3(CC2)CCN(C(=O)c2csnn2)CC3)c1	x	11µM*	3%	-1%
O=C(COc1ccc2ccccc2c1)NNC(=O)Cc1ccccc1	-43%	u	-1%	0%
N[C@H]1CCN(O)C1=O	x	18%	4%	3%
COC1C=CO[C@@]2(C)Oc3c(C)c(O)c4c(O)c(c(C=NN5CCN(C)CC5)c(O)c4c3C2=O)NC(=O)/C(C)=C\C=CC(C)C(O)[C@@H](C)C(O)C(C)[C@H](OC(C)=O)C1C (some centres undefined)	x	11%	u	-13%
COC(=O)CS	x	-10%	x	x
Oc1c(C(c2ccccc2Cl)N2CCCC2)ccc2cccnc12 (centres undefined)	10µM*	20%	-10%	1%
Nc1ncnc2nc(-c3ccc(C[P+](c4ccccc4)(c4ccccc4)c4ccccc4)cc3)[nH]c12	x	19%	x	-5%[7.66 µM]
O=C(O)[C@@H](O)[C@@H](O)[C@H](O)[C@H](O)CO	x	-7%	x	-5%[7.66 µM]
N[C@H](CS)C(=O)O	x	-5%	x	x
CCNc1nc(NC(C)C)nc(N(C#N)Cc2ccccc2)n1	u	26%[38.3 µM]	x	-1%
Cc1ccc(CCCC(=O)O)cc1C	x	-9%	x	-1%[7.66 µM]
Cc1ccc(C(O)C2=CCCC2=O)cc1 (centres undefined)	x	7%	1%	1%
Cn1c(-c2ccc(C=O)s2)nc2c3ccccc3c3ccccc3c21	14%[46.1 µM]	13µM*	x	-2%
COc1ccc(NC(=O)Nc2ccccc2C(N)=O)cc1	4%	-2%	-8%	8.9µM*
O=C(O)c1ccc(COc2ccc3ccccc3c2/C=C2/NC(=O)N(Cc3ccc(F)cc3)C2=O)cc1	-45%	24%	35µM*	-2%
CCCCSc1cnn(-c2ccccc2)c(=O)c1SCCCC	13µM*	-24%	7%	-1%
SMILES	NPSR antag	IMPase Li inh	ERK EGF inh	KinaseGlo FLuc
COc1ccccc1C(C[N+](=O)[O-])c1c(N)n(C)c(=O)n(C)c1=O (centres undefined)	10µM*	x	9%[57.5 µM]	x
O=C(CSCc1ccccc1)N=Nc1c(O)[nH]c2ccccc12	-12%	2%	-6%	0%
COc1ccc(C=Nc2c(O)ccc3ccccc23)cc1OC	x	1%	x	-2%[7.66 µM]
Cc1ccc(C)c(NC(=S)NC(NC(=O)Cc2cccc3ccccc23)C(Cl)(Cl)Cl)c1 (centres undefined)	7.9µM*	39%[38.3 µM]	x	8%
CCOc1cc(/C=N/NC(N)=O)cc(Br)c1OCC(=O)Nc1ccccc1C	-16%[46.1 µM]	9%[38.3 µM]	x	6%
N#CC(Cc1ccc(O)c(O)c1)C(=O)N1CCc2ccccc21 (centres undefined)	-13%[46.1 µM]	38%	-7%	-3%
COc1cc(O)c(C(CCN2CCN(c3ccccc3)CC2)c2cc(OC)c(OC)c(OC)c2)c(OC)c1 (centres undefined)	5µM*	x	-1%[57.5 µM]	x
N[C@@H](Cc1ncccn1)C(=O)O	x	-3%	x	-9%[7.66 µM]
Cc1cc(/C=C2\SC(=S)N(C)C2=O)c(C)n1-c1cccc(O)c1	u	x	28µM*	x
Cc1ccnc(NS(=O)(=O)c2ccc(N=[N+]=[N-])cc2)n1	x	-3%	x	-3%[7.66 µM]
COc1ccc(Nc2ncnc3sc(-c4ccccc4)cc23)cc1	u	-11%[38.3 µM]	x	-6%
COc1cc2ncnc(Nc3cccc(Br)c3)c2cc1OC	x	5%	0.1µM*	-1%
CCN(CC)CCCCNC(=O)c1ccc(Cc2nc3ccccc3[nH]2)cc1	x	x	x	-4%
O=C(Nc1ccccc1)c1sc2cc(C(F)(F)F)cnc2c1-c1cccs1	10µM*	24%[38.3 µM]	x	-2%
CCCCn1c(O)c(/C=C/C=C/C=Nc2ccccc2)sc1=S	-46%	1%	u	8.9µM*
N/C(=N\OC(=O)c1ccc2ccccc2c1)c1ccncc1	-19%	1%	7%	-4%
CC(CN(C)C)NC(=O)c1ccc(-n2c(=O)c(=O)[nH]c3ccccc32)cc1 (centres undefined)	x	x	x	-3%
C=CCOC(=O)C1=C(C)NC(C)=C(C(=O)OCC=C)C1/C=C/c1ccccc1	-9%[46.1 µM]	6%[38.3 µM]	25µM*	-1%
COC(=O)[C@@]1(Cc2ccccc2)[C@H]2c3cc(C(=O)N(C)C)n(CCN4CNCC4=O)c3C[C@H]2CN1C(=O)c1ccccc1	x	-6%	-10%	-3%
CN(C)C=Nc1ccc2nn(-c3ccccc3)nc2c1	3%[46.1 µM]	13µM*	x	-8%
CCCCNS(=O)(=O)c1ccc2nc(-c3cccnc3)cc(C(=O)NCCCOC)c2c1	-5%	1%	2%	-3%
O=C(/C=C/Nc1ccc(Br)cc1F)c1ccccc1	-2%	-3%	0%	10µM*
CCc1cc2c(=O)c(-c3ccc4c(c3)OCCO4)coc2c(CN2CCCCC2C)c1O (centres undefined)	10µM*	8%	-13%[57.5 µM]	4%
Cc1ccc(-c2nc3sc(C(N)=O)c(N)c3c3c2CCCC3)cc1	-13%	11µM*	1%	0%
CCN1C=C(Cc2ccc(F)cc2)C2=C(C1)C(c1ccc(F)cc1)C(C#N)=C(N)O2 (centres undefined)	10µM*	39%[38.3 µM]	x	-2%
CN(C)c1cc2c(c(N(C)C)c1)C(=O)c1ccccc1C2=O	u	81%[38.3 µM]	x	11µM*
O=C1NC(=O)c2cc(Nc3ccc(F)cc3)c(Nc3ccc(F)cc3)cc21	x	2%	x	3%[39.9 µM]
c1ccc(Sc2cnc3ccccc3n2)cc1	-7%[46.1 µM]	13µM*	x	-7%
O=S(=O)(O)[C@@H](CO)c1ccccc1 (tested in a mixture with another compound)	x	-10%	x	-6%[7.66 µM]
